Data: PubChem BioAssay AID1159580 (chemical genetic matrix, 2015)
Where “and” joins values, the source holds several entries; their conditions need not be identical. Equal values may be shown once. Hit rate of the full screen: of about 5,500 compounds, about 2,000 (36%) were called active. Roughly 18% stayed inconclusive and do not appear here. Rule as the data show it: active = normalized growth mostly below about 0.91 (no sharp cut-off); inconclusive = no clear call, values can overlap the other calls; inactive = mostly above about 0.92. The list shows a part of the results. A structure can be active in one record and inactive in another.

Test: chemical genetic growth profiling, strain panel (AID 1159580);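 also: tested at 20 µM; growth read once vehicle control cultures reached saturation at 30 °C; 1 = growth at the plate median or of vehicle wells; lower values mean less growth of the strain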
Conditions: S. cerevisiae deletion strains, growth OD

Measured: normalized growth

Clc1ccccc1C(c1ccccc1)(c1ccccc1)n1ccnc1
inactive: locus YOL012C, strain htz1 0.23
0.0559 (active) and 0.976 (inactive): locus YMR263W, strain SAP30, stronger effect = lower value
active: locus YAL013W, strain DEP1, stronger effect = lower value 0.0556 and 0.0854 | locus YAL021C, strain ccr4, stronger effect = lower value 0.0659 | locus YAL026C, strain drs2, stronger effect = lower value 0.0665 | locus YAL030W, strain snc1, stronger effect = lower value 0.0563 | locus YAL040C, strain CLN3, stronger effect = lower value 0.613 | locus YBL061C, strain skt5, stronger effect = lower value 0.0604 | locus YBR009C, strain hhf1, stronger effect = lower value 0.0704 | locus YBR021W, strain FUR4, stronger effect = lower value 0.0896 | locus YBR023C, strain chs3, stronger effect = lower value 0.0661 | locus YBR171W, strain sec66, stronger effect = lower value 0.0777 | locus YBR229C, strain ROT2, stronger effect = lower value 0.0472 | locus YBR231C, strain swc5, stronger effect = lower value 0.0624 | locus YBR279W, strain paf1, stronger effect = lower value 0.0598 | locus YCL011C, strain gbp2, stronger effect = lower value 0.0573 | locus YCL016C, strain dcc1, stronger effect = lower value 0.066 | locus YCL029C, strain bik1, stronger effect = lower value 0.0623 | locus YCL061C, strain MRC1, stronger effect = lower value 0.0642 | locus YCL069W, strain vba3, stronger effect = lower value 0.0627 | locus YCR088W, strain abp1, stronger effect = lower value 0.0657 | locus YDL005C, strain med2, stronger effect = lower value 0.0759 | locus YDL035C, strain GPR1, stronger effect = lower value 0.0497 | locus YDL040C, strain nat1, stronger effect = lower value 0.058 | locus YDL074C, strain BRE1, stronger effect = lower value 0.0785 | locus YDL101C, strain DUN1, stronger effect = lower value 0.0582 | locus YDL134C, strain PPH21, stronger effect = lower value 0.0506 | locus YDL185W, strain tfp1, stronger effect = lower value 0.0604 | locus YDL192W, strain arf1, stronger effect = lower value 0.0622 | locus YDR001C, strain nth1, stronger effect = lower value 0.0587 | locus YDR069C, strain doa4, stronger effect = lower value 0.0629 | locus YDR101C, strain arx1, stronger effect = lower value 0.0588 | locus YDR137W, strain rgp1, stronger effect = lower value 0.103 | locus YDR150W, strain NUM1, stronger effect = lower value 0.0555 | locus YDR159W, strain sac3, stronger effect = lower value 0.0888 | locus YDR162C, strain NBP2, stronger effect = lower value 0.0501 | locus YDR195W, strain ref2 0.125 | locus YDR297W, strain sur2, stronger effect = lower value 0.0578 | locus YDR318W, strain mcm21, stronger effect = lower value 0.0626 | locus YDR334W, strain swr1, stronger effect = lower value 0.0633 | locus YDR335W, strain msn5, stronger effect = lower value 0.0619 | locus YDR388W, stronger effect = lower value 0.0576 | locus YDR392W, strain spt3, stronger effect = lower value 0.0716 | locus YDR502C, strain sam2, stronger effect = lower value 0.0632 | locus YEL003W, strain gim4, stronger effect = lower value 0.0556 | locus YEL037C, strain rad23, stronger effect = lower value 0.0574 | locus YEL061C, strain CIN8 (second series), stronger effect = lower value 0.0638 | locus YEL061C, strain CIN8, stronger effect = lower value 0.0506 | locus YER002W, strain NOP16, stronger effect = lower value 0.0949 | locus YER015W, strain faa2, stronger effect = lower value 0.0658 | locus YER016W, strain bim1, stronger effect = lower value 0.0637 | locus YER110C, stronger effect = lower value 0.0769 | locus YER111C, strain swi4, stronger effect = lower value 0.0727 | locus YER155C, strain BEM2 (second series), stronger effect = lower value 0.0917 | locus YER155C, strain BEM2, stronger effect = lower value 0.0644 | locus YER167W, strain BCK2, stronger effect = lower value 0.0514 | locus YFR010W, strain ubp6, stronger effect = lower value 0.0718 | locus YGL078C, strain dbp3, stronger effect = lower value 0.0828 | locus YGL086W, strain mad1, stronger effect = lower value 0.0584 | locus YGL167C, strain pmr1, stronger effect = lower value 0.0741 | locus YGL173C, strain kem1, stronger effect = lower value 0.07 | locus YGL227W, strain vid30, stronger effect = lower value 0.0633 | locus YGL240W, strain doc1, stronger effect = lower value 0.0729 | locus YGL248W, strain PDE1, stronger effect = lower value 0.0484 | locus YGL253W, strain hxk2, stronger effect = lower value 0.0556 | locus YGR078C, strain PAC10, stronger effect = lower value 0.0496 | locus YGR135W, strain pre9, stronger effect = lower value 0.0631 | locus YGR252W, strain gcn5, stronger effect = lower value 0.165 | locus YHR013C, strain ard1, stronger effect = lower value 0.105 | locus YHR027C, strain rpn1, stronger effect = lower value 0.0633 | locus YHR030C, strain SLT2, stronger effect = lower value 0.0505 and 0.1 | locus YHR079C, strain IRE1 (second series), stronger effect = lower value 0.0577 | locus YHR079C, strain IRE1, stronger effect = lower value 0.135 | locus YHR094C, strain hxt1, stronger effect = lower value 0.059 | locus YHR129C, strain ARP1, stronger effect = lower value 0.0557 | locus YHR142W, strain chs7, stronger effect = lower value 0.0738 | locus YHR200W, strain rpn10, stronger effect = lower value 0.0614 | locus YIL066C, strain RNR3, stronger effect = lower value 0.0483 | locus YIL073C, strain SPO22, stronger effect = lower value 0.112 | locus YIL125W, strain kgd1, stronger effect = lower value 0.0895 | locus YIR030C, strain dcg1, stronger effect = lower value 0.0606 | locus YJL092W, strain hpr5, stronger effect = lower value 0.0611 | locus YJL095W, strain BCK1 (second series), stronger effect = lower value 0.059 | locus YJL095W, strain BCK1, stronger effect = lower value 0.0611 and 0.105 | locus YJL115W, strain asf1, stronger effect = lower value 0.0739 | locus YJL129C, strain trk1, stronger effect = lower value 0.0834 | locus YJL134W, strain LCB3, stronger effect = lower value 0.0474 | locus YJL154C, strain vps35, stronger effect = lower value 0.0614 | locus YJL164C, strain tpk1, stronger effect = lower value 0.0678 | locus YJL166W, strain qcr8, stronger effect = lower value 0.064 | locus YJL168C, strain set2, stronger effect = lower value 0.0596 | locus YJL187C, strain SWE1 (second series), stronger effect = lower value 0.0488 | locus YJR043C, strain POL32, stronger effect = lower value 0.0648 | locus YJR066W, strain TOR1, stronger effect = lower value 0.016 | locus YKL009W, strain mrt4, stronger effect = lower value 0.0996 | locus YKL068W, stronger effect = lower value 0.0901 | locus YKL085W, strain MDH1 (second series), stronger effect = lower value 0.0744 | locus YKL085W, strain MDH1, stronger effect = lower value 0.0744 | locus YKL160W, strain elf1, stronger effect = lower value 0.0633 | locus YKR001C, strain vps1, stronger effect = lower value 0.0631 | locus YKR026C, strain gcn3, stronger effect = lower value 0.0593 | locus YKR091W, strain srl3, stronger effect = lower value 0.0594 | locus YLL001W, strain dnm1, stronger effect = lower value 0.0628 | locus YLL026W, stronger effect = lower value 0.0716 | locus YLL041C, strain sdh2, stronger effect = lower value 0.0574 | locus YLR027C, strain aat2, stronger effect = lower value 0.0566 | locus YLR039C, strain RIC1, stronger effect = lower value 0.0954 | locus YLR058C, strain SHM2, stronger effect = lower value 0.048 | locus YLR102C, strain apc9, stronger effect = lower value 0.0623 | locus YLR113W, strain HOG1, stronger effect = lower value 0.156 | locus YLR221C, strain rsa3, stronger effect = lower value 0.0591 | locus YLR258W, strain gsy2, stronger effect = lower value 0.0599 | locus YLR262C, strain YPT6 (second series), stronger effect = lower value 0.0778 | locus YLR262C, strain YPT6, stronger effect = lower value 0.109 | locus YLR268W, strain sec22, stronger effect = lower value 0.0686 | locus YLR320W, strain mms22, stronger effect = lower value 0.0761 | locus YLR330W, strain CHS5, stronger effect = lower value 0.0528 | locus YLR342W, strain FKS1 (second series), stronger effect = lower value 0.0674 | locus YLR342W, strain FKS1, stronger effect = lower value 0.0672 | locus YLR357W, strain rsc2, stronger effect = lower value 0.126 | locus YLR370C, strain arc18, stronger effect = lower value 0.0649 | locus YLR371W, strain rom2, stronger effect = lower value 0.0633 | locus YLR384C, strain iki3, stronger effect = lower value 0.0655 | locus YLR418C, strain cdc73, stronger effect = lower value 0.0956 | locus YML016C, strain PPZ1, stronger effect = lower value 0.0479 | locus YML032C, strain rad52, stronger effect = lower value 0.0691 | locus YML120C, strain ndi1, stronger effect = lower value 0.058 | locus YML124C, strain tub3, stronger effect = lower value 0.0616 | locus YMR058W, strain fet3, stronger effect = lower value 0.0615 | locus YMR078C, strain ctf18, stronger effect = lower value 0.0734 | locus YMR125W, strain sto1, stronger effect = lower value 0.0678 | locus YMR129W, stronger effect = lower value 0.0585 | locus YMR205C, strain PFK2, stronger effect = lower value 0.0848 | locus YMR223W, strain ubp8, stronger effect = lower value 0.0652 | locus YMR231W, strain pep5, stronger effect = lower value 0.0713 | locus YMR307W, strain GAS1, stronger effect = lower value 0.125 | locus YNL067W, strain RPL9B, stronger effect = lower value 0.0471 | locus YNL071W, strain lat1, stronger effect = lower value 0.0635 | locus YNL153C, strain GIM3, stronger effect = lower value 0.695 | locus YNL175C, strain NOP13, stronger effect = lower value 0.0913 | locus YNL183C, strain NPR1, stronger effect = lower value -0.00509 | locus YNL197C, strain WHI3, stronger effect = lower value 0.0874 | locus YNL209W, strain ssb2, stronger effect = lower value 0.0647 | locus YNL224C, strain SQS1, stronger effect = lower value 0.109 | locus YNL233W, strain BNI4, stronger effect = lower value 0.0563 | locus YNL248C, strain rpa49, stronger effect = lower value 0.0733 | locus YNL250W, strain rad50, stronger effect = lower value 0.0869 | locus YNL271C, strain bni1, stronger effect = lower value 0.0905 | locus YNL298W, strain CLA4, stronger effect = lower value 0.0742 | locus YNL307C, strain MCK1, stronger effect = lower value 0.0679 | locus YNL322C, strain KRE1 (second series), stronger effect = lower value 0.0616 | locus YNR049C, strain mso1, stronger effect = lower value 0.0594 | locus YNR052C, strain pop2, stronger effect = lower value 0.0613 | locus YOL006C, strain TOP1, stronger effect = lower value 0.115 | locus YOL147C, strain pex11, stronger effect = lower value 0.0589 | locus YOR001W, strain rrp6, stronger effect = lower value 0.075 | locus YOR061W, strain CKA2, stronger effect = lower value 0.0463 | locus YOR069W, strain VPS5, stronger effect = lower value 0.0473 | locus YOR070C, strain gyp1, stronger effect = lower value 0.0595 | locus YOR080W, strain dia2, stronger effect = lower value 0.0658 | locus YOR083W, strain WHI5 (second series), stronger effect = lower value 0.0984 | locus YOR083W, strain WHI5, stronger effect = lower value 0.0702 | locus YOR106W, strain vam3, stronger effect = lower value 0.0682 | locus YOR136W, strain idh2, stronger effect = lower value 0.0727 | locus YOR144C, strain elg1, stronger effect = lower value 0.0577 | locus YOR184W, strain ser1, stronger effect = lower value 0.0702 | locus YOR231W, strain MKK1, stronger effect = lower value 0.117 | locus YOR265W, strain rbl2, stronger effect = lower value 0.0588 | locus YOR270C, strain vph1, stronger effect = lower value 0.092 | locus YOR290C, strain snf2, stronger effect = lower value 0.0637 | locus YOR316C, strain cot1, stronger effect = lower value 0.0603 | locus YPL051W, strain arl3, stronger effect = lower value 0.0647 | locus YPL055C, strain LGE1, stronger effect = lower value 0.0751 | locus YPL078C, strain atp4, stronger effect = lower value 0.0637 | locus YPL106C, strain sse1, stronger effect = lower value 0.0995 | locus YPL240C, strain hsp82, stronger effect = lower value 0.0582 | locus YPL256C, strain CLN2, stronger effect = lower value 0.127 | locus YPR119W, strain clb2, stronger effect = lower value 0.0642 | locus YPR141C, strain kar3, stronger effect = lower value 0.096 | locus YPR163C, strain tif3, stronger effect = lower value 0.0728 | locus YPR167C, strain met16, stronger effect = lower value 0.0634 | strain wtn01, stronger effect = lower value 0.0677
